Assay results from PubChem BioAssay (EPA / NIEHS).
Where “and” joins values, the source holds several entries; their conditions need not be identical. Identical values can stand only once. The source holds several records for some structures; these can differ, active in one and inactive in another. Calls of active or inactive are those of the source. The calls were made as follows: active = hit-call score of the fitted dose curve at least 0.9, where 1 is the maximum; inactive = score below 0.9.

Experiments:
[1] = read-out: TIMP metallopeptidase inhibitor 2 (TIMP2), TIMP2 (gene 7077); test: BSK_KF3CT_TIMP2: BioMAP Diversity Plus: KF3CT Assay for TIMP metallopeptidase inhibitor 2 (TIMP2) Biomarker Activity (AID 2283071); details: primary human keratinocytes with fibroblasts; actives raise or lower the signal
How it was run: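 TIMP-2 measured by ELISA at 24 h in human keratinocyte/fibroblast primary co-cultures exposed to chemicals. Both increases and decreases were fitted against DMSO. Parallel cultures were stained with SRB for total protein as an overt-cytotoxicity check.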

[2] = read-out: Transforming growth factor beta 1 (TGFb1), TGFB1 (gene 7040); test: BSK_KF3CT_TGFb1: BioMAP Diversity Plus: KF3CT Assay for Transforming growth factor beta 1 (TGFb1) Biomarker Activity (AID 2283072); details: primary human keratinocytes with fibroblasts; actives raise or lower the signal
How it was run: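 ELISA quantifies TGF-b1 at 24 h post-dose in a primary human skin co-culture of keratinocytes and fibroblasts, with gain or loss judged against DMSO. Parallel SRB total-protein staining flags overt cytotoxicity.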

[3] = read-out: C-C motif chemokine 2 (Homo sapiens) (UniProt P13500); test: BSK_KF3CT_MCP1: BioMAP Diversity Plus: KF3CT Assay for Monocyte Chemoattractant Protein 1 (MCP1/CCL2) Biomarker Activity (AID 2283073); details: primary human keratinocytes with fibroblasts; actives raise or lower the signal
How it was run: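 ELISA readout of MCP-1 after 24 h chemical dosing of a human skin primary co-culture of keratinocytes and foreskin fibroblasts. Activity was fitted in both directions against DMSO.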

[4] = read-out: Matrix Metallopeptidase 9 (MMP9), MMP9 (gene 4318); test: BSK_KF3CT_MMP9: BioMAP Diversity Plus: KF3CT Assay for Matrix Metallopeptidase 9 (MMP9) Biomarker Activity (AID 2283074); details: primary human keratinocytes with fibroblasts; actives raise or lower the signal;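 as to AC50: MMP9 protein level quantified by ELISA in the co-culture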
How it was run: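 Values come from bidirectional fitting relative to DMSO of MMP-9 levels, which were measured by ELISA. Measurements were taken 24 h after chemical dosing of a keratinocyte and foreskin fibroblast co-culture.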

[5] = read-out: urokinase plasminogen activator (uPA), PLAU (gene 5328); test: BSK_KF3CT_uPA: BioMAP Diversity Plus: KF3CT Assay for urokinase plasminogen activator (uPA) Biomarker Activity (AID 2283075); details: primary human keratinocytes with fibroblasts; actives raise or lower the signal
How it was run: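 Values derive from bidirectional fitting against DMSO controls. Keratinocyte/foreskin fibroblast co-cultures received chemical; 24 h later uPA was detected by ELISA, with SRB total-protein staining in parallel wells for overt cytotoxicity.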

CD40, CD40 (gene 958) = test: BSK_LPS_CD40: BioMAP Diversity Plus: LPS Assay for CD40 Biomarker Activity (AID 2283076); details: primary human HUVEC with PBMC; actives raise or lower the signal
How it was run: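 Cells were dosed, incubated 24 h, then assayed for CD40 by ELISA. Gain or loss of signal was analysed relative to DMSO controls. The culture paired human umbilical vein endothelium with peripheral blood mononuclear cells.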

[6] = read-out: E-selectin (Homo sapiens) (UniProt P16581); test: BSK_LPS_Eselectin: BioMAP Diversity Plus: LPS Assay for Eselectin Biomarker Activity (AID 2283077); details: primary human HUVEC with PBMC; actives raise or lower the signal
How it was run: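 Primary human vascular co-culture (endothelium plus PBMC) was dosed with chemical, then E-selectin quantified by ELISA at 24 h. Endpoint values derive from bidirectional curve fitting relative to DMSO.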

[7] = read-out: Interleukin-8 (IL8), CXCL8 (gene 3576); test: BSK_LPS_IL8: BioMAP Diversity Plus: LPS Assay for Interleukin-8 (IL8) Biomarker Activity (AID 2283078); details: primary human HUVEC with PBMC; actives raise or lower the signal
How it was run: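 Readout is IL-8 by ELISA, taken 24 h after compounds were added to LPS-stimulated endothelial/PBMC co-cultures. Both increases and decreases relative to DMSO control were scored through bidirectional fitting.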

[8] = BSK_LPS_SRB: Viability Assessment in the BioMAP Diversity Plus: LPS Assay (AID 2283079); details: primary human HUVEC with PBMC;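 also: total protein by sulforhodamine B absorbance as a cytotoxicity measure; measured one day after compound addition; fitted in both directions against DMSO so loss or gain of signal counts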
How it was run: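 Readout is SRB absorbance at 560 nm (0.1% stain, TCA-fixed parallel cultures) as a total-protein cytotoxicity measure. Cells: primary human umbilical vein endothelium plus peripheral blood mononuclear cells, 24 h after chemical exposure; DMSO served as baseline.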

[9] = read-out: Interleukin-1 alpha (IL1a), IL1A (gene 3552); test: BSK_LPS_IL1a: BioMAP Diversity Plus: LPS Assay for Interleukin-1 alpha (IL1a) Biomarker Activity (AID 2283080); details: primary human HUVEC with PBMC; actives raise or lower the signal
How it was run: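 ELISA read-out of IL-1 alpha from a human primary vascular co-culture (endothelium plus PBMC) under LPS, sampled 24 hours post-dosing. Activity was fitted in both directions relative to DMSO controls.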

Measured: AC50

Sequence of E-selectin (Homo sapiens) (P16581 whole entry, looked up): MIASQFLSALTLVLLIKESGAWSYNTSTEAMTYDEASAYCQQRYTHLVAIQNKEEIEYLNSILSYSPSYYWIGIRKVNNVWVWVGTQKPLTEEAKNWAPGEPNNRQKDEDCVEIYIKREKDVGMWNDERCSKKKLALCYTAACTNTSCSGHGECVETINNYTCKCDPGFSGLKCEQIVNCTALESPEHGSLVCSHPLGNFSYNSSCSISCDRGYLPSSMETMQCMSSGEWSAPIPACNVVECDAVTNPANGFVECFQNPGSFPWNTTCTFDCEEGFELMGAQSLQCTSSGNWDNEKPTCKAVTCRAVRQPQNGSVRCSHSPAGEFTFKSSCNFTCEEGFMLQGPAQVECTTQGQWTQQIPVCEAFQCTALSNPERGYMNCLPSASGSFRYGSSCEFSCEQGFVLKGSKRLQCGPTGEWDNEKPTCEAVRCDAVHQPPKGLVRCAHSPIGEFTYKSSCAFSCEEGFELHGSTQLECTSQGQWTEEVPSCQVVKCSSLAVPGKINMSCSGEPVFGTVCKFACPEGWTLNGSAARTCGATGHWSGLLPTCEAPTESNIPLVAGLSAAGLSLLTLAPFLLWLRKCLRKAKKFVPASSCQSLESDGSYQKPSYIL

CC(=O)OC(C)(C)C1CC=C(C)CC1 (stereo not drawn)
active: [1] 33.8 µM | [5] 32.4 µM
inactive: all other assays above

CC=CC(=O)C1=C(C)C=CCC1(C)C
not listed: [4]
inactive: all other assays above

C[C@]12CC[C@@H]3c4ccc(O)cc4CC[C@H]3[C@@H]1CC[C@@H]2O
active: [8] 12 µM
not listed: [4]
inactive: all other assays above

NC(=O)c1c(Cl)cccc1Cl
not listed: [4]
inactive: all other assays above

O=C1OC2(c3ccc(O)cc3Oc3cc(O)ccc32)c2ccccc21
not listed: [4]
inactive: all other assays above

C#C[C@]1(O)CC[C@H]2[C@@H]3CCc4cc(O)ccc4[C@H]3CC[C@@]21C
active: [7] 31.2 µM | [8] 9.58 µM | [9] 20 µM
not listed: [4]
inactive: all other assays above

CCCCCCCC1CCCC1=O (stereo not drawn)
active: [1] 31.3 µM | [2] 36.3 µM | [3] 31.5 µM | [5] 35.6 µM
not listed: [4]
inactive: all other assays above

COc1ccccc1NC(=O)CC(C)=O
not listed: [4]
inactive: all other assays above

COC(=O)c1ccc(C(=O)OC)cc1
inactive: all assays above

CC(=O)OCC=C(C)CCC=C(C)CCC=C(C)C
not listed: [4]
inactive: all other assays above

C=C(C)C(N)=O
not listed: [4]
inactive: all other assays above

CC1(C)[C@H](C=C(Cl)Cl)[C@H]1C(=O)OCc1cccc(Oc2ccccc2)c1
not listed: [4]
inactive: all other assays above

CCCCOCCOCCO
not listed: [4]
inactive: all other assays above

CC(=O)CCC=C(C)CCC=C(C)C
not listed: [4]
inactive: all other assays above

CCOC(=O)CCCCCCCCC(=O)OCC
not listed: [4]
inactive: all other assays above

CCC(=O)OCC=Cc1ccccc1
not listed: [4]
inactive: all other assays above

CC(C)Cc1ccc(C(C)C(=O)O)cc1 (stereo not drawn)
not listed: [4]
inactive: all other assays above

CC/C(=C(\c1ccccc1)c1ccc(OCCN(C)C)cc1)c1ccccc1
active: [1] 7.86 µM and 9.54 µM | [2] 8.7 µM and 6.05 µM | [3] 5.98 µM and 7.88 µM | [5] 9.92 µM and 9.67 µM | CD40, CD40 (gene 958) 7.05 µM and 5.81 µM | [6] 28.3 µM and 14.3 µM | [7] 26.5 µM and 10.8 µM | [8] 9.77 µM and 10.4 µM | [9] 6.74 µM and 9.95 µM

CCCCCCCCCC(=O)OCC
active: [2] 32.2 µM | [3] 13.3 µM
not listed: [4]
inactive: all other assays above

CC(C)(C)c1cccc(O)c1
not listed: [4]
inactive: all other assays above

c1ccc2c(c1)-c1ccc3ccc4cccc5cc-2c1c3c45
active: [1] 0.825 µM | [3] 0.238 µM | CD40, CD40 (gene 958) 2.76 µM
not listed: [4]
inactive: all other assays above

O=S1(=O)CC(Cl)(Cl)C(Cl)(Cl)C1
active: [1] 1.36 µM | [2] 1.11 µM | [3] 1.38 µM | [4] 1.74 µM | [5] 2 µM | CD40, CD40 (gene 958) 0.457 µM | [6] 1.1 µM | [7] 1.47 µM | [8] 5.01 µM | [9] 0.518 µM

OCCN1CCOCC1
not listed: [4]
inactive: all other assays above

CC(C)CCCC(C)(C)O
not listed: [2] | [4]
inactive: all other assays above

OCC(F)(OC(F)(F)C(F)(OC(F)(F)C(F)(F)C(F)(F)F)C(F)(F)F)C(F)(F)F (stereo not drawn)
inactive: [3] | CD40, CD40 (gene 958) | [7] | [8]
active: [1] 5.58 µM and 5.62 µM | [3] 5.14 µM | [5] 5.49 µM and 3.33 µM | CD40, CD40 (gene 958) 1.1 µM | [6] 5.03 µM and 3.77 µM | [9] 5.01 µM and 4.53 µM

CCn1cc(C(=O)O)c(=O)c2ccc(C)nc21
not listed: [2] | [4]
inactive: all other assays above

O=C(c1ccc(OCCN2CCCCC2)cc1)c1c(-c2ccc(O)cc2)sc2cc(O)ccc12
active: [1] 29.3 µM | [2] 19.8 µM | [3] 29.1 µM | [5] 34.9 µM | CD40, CD40 (gene 958) 16.6 µM | [6] 38.3 µM | [7] 33.8 µM | [8] 26.7 µM | [9] 21 µM

C=C(F)C(=O)OC(C(F)(F)F)C(F)(F)F
not listed: [2] | [4]
inactive: all other assays above

C=CC(=O)OCC(CO)(COC(=O)C=C)COC(=O)C=C
active: [1] 0.529 µM | [2] 0.415 µM | [3] 5.44 µM | [5] 0.685 µM | CD40, CD40 (gene 958) 0.454 µM | [6] 0.311 µM | [7] 3.97 µM | [8] 0.749 µM | [9] 0.404 µM

O=C(O)C(F)(F)OC(F)(F)C(F)(F)OC(F)(F)C(F)(F)C(F)(F)C(F)(F)F
inactive: [1] | [3] | [5] | CD40, CD40 (gene 958) | [6] | [7] | [8] | [9]
active: CD40, CD40 (gene 958) 48.6 µM | [8] 51 µM

CCCCCCCCCCCCS
active: [1] 20 µM | [2] 29.3 µM | [5] 20 µM | CD40, CD40 (gene 958) 20 µM | [6] 20 µM | [8] 20 µM
inactive: [3] | [7] | [9]

CC(=O)c1ccc(C)cc1
not listed: [2] | [4]
inactive: all other assays above

C=C1CC/C=C(\C)CC[C@@H]2[C@@H]1CC2(C)C
inactive: [7]
active: [1] 10.8 µM | [2] 20 µM | [3] 4.87 µM | [5] 34.5 µM | CD40, CD40 (gene 958) 30.5 µM | [6] 21.2 µM | [8] 36.3 µM | [9] 31.8 µM

CCCCN(CCO)CCO
active: [5] 14.9 µM
inactive: [1] | [3] | [5] | CD40, CD40 (gene 958) | [6] | [7] | [8] | [9]

CCOC(=O)C=Cc1ccccc1
not listed: [4]
inactive: all other assays above

c1ccc(OCCOc2ccccc2)cc1
not listed: [2]
inactive: all other assays above

C=C(C)C(=O)OCCC(F)(F)C(F)(F)C(F)(F)C(F)(F)C(F)(F)C(F)(F)C(F)(F)C(F)(F)F
not listed: [2] | [4]
inactive: all other assays above

c1ccc(Sc2ccccc2)cc1
inactive: CD40, CD40 (gene 958)
active: [1] 27.8 µM | [2] 32 µM | [3] 32.8 µM | [5] 33.1 µM | [6] 33.1 µM | [7] 20 µM | [8] 32.2 µM | [9] 33.8 µM

CC(C)(CO)CO
not listed: [2] | [4]
inactive: all other assays above

O=C(O)C(F)(F)C(F)(F)C(F)(F)C(F)(F)C(F)(F)C(F)(F)C(F)(F)C(F)F
active: [7] 8.81 µM and 17.9 µM
not listed: [2] | [4]
inactive: all other assays above

CCCO[Si](OCCC)(OCCC)OCCC
active: [7] 3.97 µM
inactive: [1] | [3] | [5] | CD40, CD40 (gene 958) | [6] | [7] | [8] | [9]

CC1=CC(C)C(C=O)C(C)C1 (stereo not drawn) (tested in a mixture with another compound)
not listed: [4]
inactive: all other assays above

Nc1ccc(N)c([N+](=O)[O-])c1
not listed: [4]
inactive: all other assays above

O=S(=O)(O)C(F)(F)C(F)(F)OC(F)(F)C(F)(F)F
active: [7] 30 µM and 10 µM
not listed: [2] | [4]
inactive: all other assays above
